Measurements as given in ChEMBL document CHEMBL1961873, “Compounds: GSK PKIS; Assays: Nanosyn kinase panel” (2012).
“And” between values parts separate entries of the source, which are not always exact repeats. Equal values may be shown once.

Columns and labels:
[1] = biological target: T1, Ephrin type-B receptor 2 (Homo sapiens) (UniProt P29323); conditions: at 1 µM
T1 sequence (whole entry): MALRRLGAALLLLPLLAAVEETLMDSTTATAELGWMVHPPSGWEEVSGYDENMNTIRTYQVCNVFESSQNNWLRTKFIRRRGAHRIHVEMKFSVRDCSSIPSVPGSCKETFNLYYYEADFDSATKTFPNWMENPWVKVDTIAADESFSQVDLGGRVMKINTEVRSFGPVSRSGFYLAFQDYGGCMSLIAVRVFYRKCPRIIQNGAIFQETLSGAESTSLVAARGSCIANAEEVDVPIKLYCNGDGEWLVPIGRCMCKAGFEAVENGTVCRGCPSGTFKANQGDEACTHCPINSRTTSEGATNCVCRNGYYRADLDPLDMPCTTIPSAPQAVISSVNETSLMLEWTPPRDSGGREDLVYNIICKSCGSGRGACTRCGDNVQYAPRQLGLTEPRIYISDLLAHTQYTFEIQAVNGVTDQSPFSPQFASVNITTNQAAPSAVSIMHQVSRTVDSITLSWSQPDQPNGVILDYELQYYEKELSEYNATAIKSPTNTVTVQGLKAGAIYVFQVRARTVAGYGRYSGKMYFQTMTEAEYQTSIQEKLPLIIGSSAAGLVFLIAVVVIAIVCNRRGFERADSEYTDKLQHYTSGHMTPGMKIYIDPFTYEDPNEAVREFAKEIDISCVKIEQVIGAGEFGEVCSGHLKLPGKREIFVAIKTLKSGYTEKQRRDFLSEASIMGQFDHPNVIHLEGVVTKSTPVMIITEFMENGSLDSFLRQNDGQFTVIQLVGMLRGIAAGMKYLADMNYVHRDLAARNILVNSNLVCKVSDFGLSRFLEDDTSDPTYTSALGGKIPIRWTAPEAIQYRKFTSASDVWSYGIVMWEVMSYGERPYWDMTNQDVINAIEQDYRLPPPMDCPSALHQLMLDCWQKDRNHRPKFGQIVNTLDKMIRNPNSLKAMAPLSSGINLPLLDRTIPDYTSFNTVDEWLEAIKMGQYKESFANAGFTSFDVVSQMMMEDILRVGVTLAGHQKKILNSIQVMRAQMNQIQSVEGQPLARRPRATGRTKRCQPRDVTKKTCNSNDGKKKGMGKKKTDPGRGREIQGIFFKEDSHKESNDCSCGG

[2] = biological target: T2, Ephrin type-B receptor 3 (Homo sapiens) (UniProt P54753); conditions: at 0.1 µM
T2 sequence (whole entry): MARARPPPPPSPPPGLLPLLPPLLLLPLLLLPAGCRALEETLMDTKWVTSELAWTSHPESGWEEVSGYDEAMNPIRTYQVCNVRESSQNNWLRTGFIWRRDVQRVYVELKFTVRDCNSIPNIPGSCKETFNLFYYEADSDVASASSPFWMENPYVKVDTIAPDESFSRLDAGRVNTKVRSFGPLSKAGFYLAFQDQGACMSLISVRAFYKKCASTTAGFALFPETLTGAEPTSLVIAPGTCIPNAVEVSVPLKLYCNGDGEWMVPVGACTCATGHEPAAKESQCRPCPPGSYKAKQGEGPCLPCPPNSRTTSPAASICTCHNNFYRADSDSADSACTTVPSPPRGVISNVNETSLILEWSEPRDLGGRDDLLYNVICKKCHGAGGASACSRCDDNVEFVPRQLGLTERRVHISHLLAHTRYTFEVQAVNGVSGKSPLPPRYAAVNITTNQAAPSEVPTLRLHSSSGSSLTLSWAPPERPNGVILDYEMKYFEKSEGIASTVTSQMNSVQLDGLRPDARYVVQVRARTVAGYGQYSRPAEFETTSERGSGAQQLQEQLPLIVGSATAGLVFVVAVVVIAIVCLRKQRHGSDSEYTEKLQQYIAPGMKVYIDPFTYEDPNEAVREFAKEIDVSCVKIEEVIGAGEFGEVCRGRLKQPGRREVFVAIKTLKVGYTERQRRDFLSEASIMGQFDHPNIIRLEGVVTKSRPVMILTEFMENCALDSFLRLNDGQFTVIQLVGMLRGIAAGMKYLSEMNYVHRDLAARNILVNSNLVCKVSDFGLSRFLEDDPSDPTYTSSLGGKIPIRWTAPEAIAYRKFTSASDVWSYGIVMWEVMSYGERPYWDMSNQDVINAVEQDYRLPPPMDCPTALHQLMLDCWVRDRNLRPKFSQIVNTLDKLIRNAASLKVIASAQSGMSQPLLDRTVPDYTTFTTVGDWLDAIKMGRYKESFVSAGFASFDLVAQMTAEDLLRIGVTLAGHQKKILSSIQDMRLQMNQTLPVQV

[3] = biological target: T2, Ephrin type-B receptor 3 (Homo sapiens); conditions: at 1 µM
[4] = biological target: T3, Ephrin type-B receptor 4 (Homo sapiens) (UniProt P54760); conditions: at 0.1 µM
T3 sequence (whole entry): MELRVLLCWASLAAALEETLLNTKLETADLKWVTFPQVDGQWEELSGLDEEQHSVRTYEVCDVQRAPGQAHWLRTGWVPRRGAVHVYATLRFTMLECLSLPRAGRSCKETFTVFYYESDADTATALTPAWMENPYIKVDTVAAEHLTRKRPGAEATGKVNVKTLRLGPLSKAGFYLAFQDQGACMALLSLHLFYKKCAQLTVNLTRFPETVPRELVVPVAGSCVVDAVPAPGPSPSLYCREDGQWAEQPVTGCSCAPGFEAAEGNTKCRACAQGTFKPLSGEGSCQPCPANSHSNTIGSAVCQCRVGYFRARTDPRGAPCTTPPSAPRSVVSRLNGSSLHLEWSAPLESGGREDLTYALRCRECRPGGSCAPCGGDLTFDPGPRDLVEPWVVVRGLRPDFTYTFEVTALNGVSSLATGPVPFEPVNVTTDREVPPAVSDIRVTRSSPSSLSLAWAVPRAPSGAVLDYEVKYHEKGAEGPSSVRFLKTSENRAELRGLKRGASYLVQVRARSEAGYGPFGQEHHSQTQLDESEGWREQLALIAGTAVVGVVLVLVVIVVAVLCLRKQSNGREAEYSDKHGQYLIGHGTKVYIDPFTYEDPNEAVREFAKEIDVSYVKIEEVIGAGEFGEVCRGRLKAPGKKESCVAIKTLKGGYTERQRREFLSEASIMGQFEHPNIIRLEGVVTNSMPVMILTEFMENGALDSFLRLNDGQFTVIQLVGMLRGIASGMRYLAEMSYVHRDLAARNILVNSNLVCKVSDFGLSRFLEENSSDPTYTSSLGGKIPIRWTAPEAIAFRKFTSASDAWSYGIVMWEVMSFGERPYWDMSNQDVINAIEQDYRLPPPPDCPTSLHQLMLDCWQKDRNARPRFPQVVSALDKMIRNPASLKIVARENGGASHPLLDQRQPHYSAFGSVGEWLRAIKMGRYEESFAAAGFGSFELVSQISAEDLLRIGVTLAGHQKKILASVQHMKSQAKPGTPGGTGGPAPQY

[5] = biological target: T3, Ephrin type-B receptor 4 (Homo sapiens); conditions: at 1 µM
[6] = biological target: Receptor tyrosine-protein kinase erbB-2 (Homo sapiens) (UniProt P04626); conditions: at 0.1 µM
Sequence of Receptor tyrosine-protein kinase erbB-2 (Homo sapiens) (P04626 whole entry): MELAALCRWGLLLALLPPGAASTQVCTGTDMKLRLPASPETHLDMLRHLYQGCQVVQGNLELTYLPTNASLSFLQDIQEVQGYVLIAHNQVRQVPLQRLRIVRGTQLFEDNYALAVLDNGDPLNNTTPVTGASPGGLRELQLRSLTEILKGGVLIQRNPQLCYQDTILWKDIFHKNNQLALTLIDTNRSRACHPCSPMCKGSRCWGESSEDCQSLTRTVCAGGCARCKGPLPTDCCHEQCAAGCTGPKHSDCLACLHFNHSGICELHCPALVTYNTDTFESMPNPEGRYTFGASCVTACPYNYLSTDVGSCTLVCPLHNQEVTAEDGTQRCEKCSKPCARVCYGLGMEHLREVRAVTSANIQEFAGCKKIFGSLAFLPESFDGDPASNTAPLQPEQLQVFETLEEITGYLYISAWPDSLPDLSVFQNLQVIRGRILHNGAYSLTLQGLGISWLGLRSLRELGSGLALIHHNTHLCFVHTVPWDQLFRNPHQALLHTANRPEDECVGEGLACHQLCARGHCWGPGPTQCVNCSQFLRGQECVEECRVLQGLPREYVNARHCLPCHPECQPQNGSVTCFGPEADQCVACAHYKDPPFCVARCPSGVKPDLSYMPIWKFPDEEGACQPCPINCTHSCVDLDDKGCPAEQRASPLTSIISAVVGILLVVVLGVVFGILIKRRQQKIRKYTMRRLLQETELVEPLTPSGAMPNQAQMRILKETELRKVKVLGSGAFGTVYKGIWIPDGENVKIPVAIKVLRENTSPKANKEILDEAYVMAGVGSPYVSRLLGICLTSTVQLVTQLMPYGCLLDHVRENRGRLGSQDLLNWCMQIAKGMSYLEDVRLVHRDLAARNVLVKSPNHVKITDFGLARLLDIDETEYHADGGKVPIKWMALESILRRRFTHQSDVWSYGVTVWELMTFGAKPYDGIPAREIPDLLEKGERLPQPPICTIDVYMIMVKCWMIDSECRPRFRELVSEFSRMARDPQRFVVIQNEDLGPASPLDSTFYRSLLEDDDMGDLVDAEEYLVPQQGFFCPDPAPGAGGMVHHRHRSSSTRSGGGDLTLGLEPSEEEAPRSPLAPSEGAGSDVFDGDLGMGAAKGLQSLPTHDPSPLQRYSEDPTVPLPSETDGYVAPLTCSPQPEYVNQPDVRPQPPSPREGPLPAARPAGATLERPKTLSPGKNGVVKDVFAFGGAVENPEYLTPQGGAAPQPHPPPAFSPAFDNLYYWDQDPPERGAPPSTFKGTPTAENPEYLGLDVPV

[7] = biological target: Receptor tyrosine-protein kinase erbB-2 (Homo sapiens) (UniProt P04626); conditions: at 1 µM
[8] = biological target: Receptor tyrosine-protein kinase erbB-4 (Homo sapiens) (UniProt Q15303); conditions: at 0.1 µM
[9] = biological target: Receptor tyrosine-protein kinase erbB-4 (Homo sapiens) (UniProt Q15303); conditions: at 1 µM
[10] = biological target: Tyrosine-protein kinase Fer (Homo sapiens) (UniProt P16591); conditions: at 0.1 µM
Sequence of Tyrosine-protein kinase Fer (Homo sapiens) (P16591 whole entry, looked up): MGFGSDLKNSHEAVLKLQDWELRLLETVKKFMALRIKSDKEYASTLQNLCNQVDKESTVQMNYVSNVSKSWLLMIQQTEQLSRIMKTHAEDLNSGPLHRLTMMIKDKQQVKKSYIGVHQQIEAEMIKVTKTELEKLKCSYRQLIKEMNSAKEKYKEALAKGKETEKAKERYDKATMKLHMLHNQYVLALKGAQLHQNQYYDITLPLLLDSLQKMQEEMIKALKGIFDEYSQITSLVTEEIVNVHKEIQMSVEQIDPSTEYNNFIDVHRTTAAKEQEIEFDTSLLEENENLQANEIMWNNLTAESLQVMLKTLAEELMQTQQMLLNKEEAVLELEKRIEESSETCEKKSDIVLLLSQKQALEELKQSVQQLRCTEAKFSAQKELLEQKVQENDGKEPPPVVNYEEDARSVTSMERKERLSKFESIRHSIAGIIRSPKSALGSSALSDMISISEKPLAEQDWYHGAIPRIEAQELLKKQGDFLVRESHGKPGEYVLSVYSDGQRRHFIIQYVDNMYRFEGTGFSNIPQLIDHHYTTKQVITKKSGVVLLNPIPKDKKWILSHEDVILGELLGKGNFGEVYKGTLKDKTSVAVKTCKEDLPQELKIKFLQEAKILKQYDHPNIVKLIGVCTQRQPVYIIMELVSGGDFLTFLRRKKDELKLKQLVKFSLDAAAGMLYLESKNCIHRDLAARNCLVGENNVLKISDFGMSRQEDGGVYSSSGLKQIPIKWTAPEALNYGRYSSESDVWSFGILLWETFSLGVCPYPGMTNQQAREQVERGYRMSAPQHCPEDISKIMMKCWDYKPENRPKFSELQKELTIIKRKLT

[11] = biological target: Tyrosine-protein kinase Fer (Homo sapiens) (UniProt P16591); conditions: at 1 µM
[12] = biological target: Tyrosine-protein kinase Fes/Fps (Homo sapiens) (UniProt P07332); conditions: at 0.1 µM
[13] = biological target: Tyrosine-protein kinase Fes/Fps (Homo sapiens) (UniProt P07332); conditions: at 1 µM
[14] = biological target: Fibroblast growth factor receptor 1 (Homo sapiens) (UniProt P11362); conditions: at 0.1 µM
Sequence of Fibroblast growth factor receptor 1 (Homo sapiens) (P11362 22-822 limits assumed): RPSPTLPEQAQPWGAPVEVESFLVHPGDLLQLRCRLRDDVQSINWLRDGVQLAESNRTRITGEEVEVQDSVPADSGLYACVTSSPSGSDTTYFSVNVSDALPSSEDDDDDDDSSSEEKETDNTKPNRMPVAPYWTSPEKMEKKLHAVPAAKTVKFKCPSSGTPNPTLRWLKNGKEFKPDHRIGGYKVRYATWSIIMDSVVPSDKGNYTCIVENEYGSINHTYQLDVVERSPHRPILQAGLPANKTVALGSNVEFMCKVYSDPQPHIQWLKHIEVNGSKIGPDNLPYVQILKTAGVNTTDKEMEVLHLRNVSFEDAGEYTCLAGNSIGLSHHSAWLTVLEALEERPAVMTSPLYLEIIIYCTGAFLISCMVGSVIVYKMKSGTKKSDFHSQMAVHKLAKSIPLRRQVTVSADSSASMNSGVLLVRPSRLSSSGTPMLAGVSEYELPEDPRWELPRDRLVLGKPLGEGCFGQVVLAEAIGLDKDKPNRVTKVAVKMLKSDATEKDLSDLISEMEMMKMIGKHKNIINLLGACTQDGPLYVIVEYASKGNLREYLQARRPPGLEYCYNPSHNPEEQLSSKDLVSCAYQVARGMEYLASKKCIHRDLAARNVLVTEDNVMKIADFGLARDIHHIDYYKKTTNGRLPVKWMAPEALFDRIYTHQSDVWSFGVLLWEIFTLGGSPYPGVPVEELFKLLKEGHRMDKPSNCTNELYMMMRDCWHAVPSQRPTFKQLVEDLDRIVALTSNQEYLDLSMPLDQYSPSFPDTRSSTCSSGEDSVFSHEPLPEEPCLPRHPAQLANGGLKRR

[15] = biological target: Fibroblast growth factor receptor 1 (Homo sapiens) (UniProt P11362); conditions: at 1 µM
[16] = biological target: Fibroblast growth factor receptor 2 (Homo sapiens) (UniProt P21802); conditions: at 0.1 µM
[17] = biological target: Fibroblast growth factor receptor 2 (Homo sapiens) (UniProt P21802); conditions: at 1 µM
[18] = biological target: Fibroblast growth factor receptor 3 (Homo sapiens) (UniProt P22607); conditions: at 0.1 µM
Sequence of Fibroblast growth factor receptor 3 (Homo sapiens) (P22607 23-806 limits assumed): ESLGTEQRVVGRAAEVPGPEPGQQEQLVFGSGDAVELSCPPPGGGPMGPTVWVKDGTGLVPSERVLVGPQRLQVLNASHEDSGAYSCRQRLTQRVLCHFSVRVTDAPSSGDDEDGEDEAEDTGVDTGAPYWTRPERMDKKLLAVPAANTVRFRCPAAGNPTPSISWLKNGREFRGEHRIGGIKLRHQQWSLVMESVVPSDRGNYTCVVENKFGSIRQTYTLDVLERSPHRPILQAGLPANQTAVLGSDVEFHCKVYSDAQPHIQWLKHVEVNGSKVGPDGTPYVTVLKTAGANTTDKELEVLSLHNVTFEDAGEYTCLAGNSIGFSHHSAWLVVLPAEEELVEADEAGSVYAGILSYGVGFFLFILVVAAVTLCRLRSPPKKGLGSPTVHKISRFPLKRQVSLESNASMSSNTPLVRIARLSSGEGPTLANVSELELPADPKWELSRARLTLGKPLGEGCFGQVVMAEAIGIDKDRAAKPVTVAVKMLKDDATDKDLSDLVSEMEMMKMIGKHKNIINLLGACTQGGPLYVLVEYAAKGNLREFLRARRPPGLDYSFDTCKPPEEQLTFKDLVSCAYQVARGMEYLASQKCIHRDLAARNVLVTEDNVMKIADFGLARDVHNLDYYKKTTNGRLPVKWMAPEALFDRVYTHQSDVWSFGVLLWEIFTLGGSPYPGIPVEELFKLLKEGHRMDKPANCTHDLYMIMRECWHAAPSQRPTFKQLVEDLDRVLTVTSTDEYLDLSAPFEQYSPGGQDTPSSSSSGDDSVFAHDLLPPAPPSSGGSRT

[19] = biological target: Fibroblast growth factor receptor 3 (Homo sapiens) (UniProt P22607); conditions: at 1 µM
[20] = biological target: Fibroblast growth factor receptor 4 (Homo sapiens) (UniProt P22455); conditions: at 0.1 µM;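 also: values are mean percent inhibition of FGFR4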
Sequence of Fibroblast growth factor receptor 4 (Homo sapiens) (P22455 22-802 limits assumed): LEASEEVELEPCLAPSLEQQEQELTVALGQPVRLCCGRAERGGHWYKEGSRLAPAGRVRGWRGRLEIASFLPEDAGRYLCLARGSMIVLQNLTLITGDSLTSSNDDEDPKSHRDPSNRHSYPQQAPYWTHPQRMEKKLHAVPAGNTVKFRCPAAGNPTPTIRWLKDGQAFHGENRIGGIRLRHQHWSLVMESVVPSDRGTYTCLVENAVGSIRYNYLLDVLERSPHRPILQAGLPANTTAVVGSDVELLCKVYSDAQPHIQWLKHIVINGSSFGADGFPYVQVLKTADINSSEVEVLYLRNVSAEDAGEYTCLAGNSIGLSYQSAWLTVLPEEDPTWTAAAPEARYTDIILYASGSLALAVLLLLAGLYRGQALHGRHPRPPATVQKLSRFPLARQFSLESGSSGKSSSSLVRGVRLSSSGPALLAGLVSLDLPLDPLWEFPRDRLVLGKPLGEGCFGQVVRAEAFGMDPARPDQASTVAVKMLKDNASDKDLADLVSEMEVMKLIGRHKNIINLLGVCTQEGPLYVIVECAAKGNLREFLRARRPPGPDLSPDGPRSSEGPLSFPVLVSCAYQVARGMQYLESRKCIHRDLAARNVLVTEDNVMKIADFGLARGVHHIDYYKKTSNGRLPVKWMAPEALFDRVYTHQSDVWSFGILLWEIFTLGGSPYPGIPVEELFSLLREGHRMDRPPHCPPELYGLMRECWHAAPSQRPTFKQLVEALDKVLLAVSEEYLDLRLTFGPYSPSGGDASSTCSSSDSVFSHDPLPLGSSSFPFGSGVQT

Compound	inhibition [1]	inhibition [2]	inhibition [3]	inhibition [4]	inhibition [5]	inhibition [6]	inhibition [7]	inhibition [8]	inhibition [9]	inhibition [10]	inhibition [11]	inhibition [12]	inhibition [13]	inhibition [14]	inhibition [15]	inhibition [16]	inhibition [17]	inhibition [18]	inhibition [19]	inhibition [20]
COC(=O)Nc1nc2ccc(Oc3ccc(NC(=O)Nc4cc(C(F)(F)F)ccc4F)cc3)cc2s1	83.7%	16.8%	36.6%	29.6%	73%	-0.44%	-0.72%	3.56%	3.36%	3.43%	6.3%	0.15%	0.99%	4.86%	16.9%	2.26%	29.7%	5.73%	11.5%	0.42%
Cc1cc(O)cc(C)c1/C=C/c1cncc(C(N)=O)c1	56.7%	5.06%	9.99%	9.23%	46.1%	5.08%	-0.51%	12.7%	14.4%	2%	1.87%	1.69%	1.94%	2.16%	7.91%	2.08%	7.34%	4.56%	4.79%	-4.55%
NS(=O)(=O)c1ccc(N/N=C2\C(=O)Nc3ccc(C(=O)NCc4ccncc4)cc32)cc1	11.1%	3.93%	2.6%	1.83%	4.17%	2.22%	6.09%	6.54%	7.07%	2.36%	5.14%	2.4%	1.67%	3.12%	5.51%	1.27%	11.9%	4.61%	8.12%	-2.09%
Nc1ncnc2occ(-c3ccc(NC(=O)Nc4cc(C(F)(F)F)ccc4F)cc3)c12	80.2% and 81.5%	26.4% and 1.64%	63.5% and 51.1%	30.6% and 20.3%	84.8% and 72.7%	0.55% and 1.68%	-4.37% and 6.37%	5.76% and -0.4%	4.08% and 3.51%	6.66% and 0.72%	29.4% and 17.7%	1.99% and -1.17%	3.25% and -0.8%	3.81% and 0.38%	29.8% and 19.3%	14.1% and 7.78%	52.2% and 43.8%	6.93% and 1.4%	34.3% and 17.9%	2.49% and 0.65%
c1ccc(-c2n[nH]cc2-c2ccnc(-c3ccc(OCCn4ccnc4)cc3)c2)nc1	0.77%	1.4%	-0.01%	0.04%	-0.88%	0.33%	-1.51%	-1.46%	3.39%	1.51%	1.84%	-0.05%	-0.73%	-3.47%	3.09%	0.47%	2.51%	1.79%	4.74%	1.45%
CC1=C(C(=O)Nc2ccc3[nH]nc(C)c3c2)C(c2ccc(C(F)(F)F)cc2)CC(=O)N1 (stereo not given)	3.69%	5.28%	2.84%	1.98%	4.06%	0.35%	0.13%	9.2%	16%	1.26%	3.02%	1.58%	2.34%	-0.57%	9.3%	4.48%	13.4%	5.62%	8.47%	-0.06%
